Laboratory results taken from PubChem BioAssay AID1159580 (chemical genetic matrix, 2015).
The campaign covered roughly 5,500 compounds. About 2,000 (36%) were called active. Not shown: some 18% with an inconclusive outcome. No stated cut-off is given here; in the data, active means normalized growth mostly below about 0.91 (no sharp cut-off); inconclusive means no clear call, values can overlap the other calls; inactive means mostly above about 0.92. The list shows a part of the results.

Test: chemical genetic growth profiling, strain panel (AID 1159580);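 further: tested at 20 µM; growth read once vehicle control cultures reached saturation at 30 °C; 1 = growth at the plate median or of vehicle wells; lower values mean less growth of the strain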
Conditions: S. cerevisiae deletion strains, growth OD
[1] = locus YAR019C, strain CDC15, active compounds read low
[2] = locus YBL105C, strain PKC1, active compounds read low
[3] = locus YBR135W, strain CKS1, active compounds read low
[4] = locus YBR136W, strain MEC1, active compounds read low
[5] = locus YBR160W, strain CDC28, active compounds read low
[6] = locus YDL017W, strain CDC7, active compounds read low
[7] = locus YDL028C, strain MPS1, active compounds read low
[8] = locus YDL101C, strain DUN1, active compounds read low
[9] = locus YDL108W, strain KIN28, active compounds read low
[10] = locus YDL132W, strain cdc53, active compounds read low
[11] = locus YDL214C, strain PRR2, active compounds read low
[12] = locus YDR052C, strain DBF4, active compounds read low
[13] = locus YDR054C, strain cdc34, active compounds read low
[14] = locus YDR226W, strain ADK1, active compounds read low
[15] = locus YDR477W, strain SNF1, active compounds read low
[16] = locus YER123W, strain YCK3, active compounds read low
[17] = locus YER133W, strain GLC7, active compounds read low
[18] = locus YFL009W, strain cdc4, active compounds read low
[19] = locus YFL029C, strain CAK1, active compounds read low
[20] = locus YFR003C, strain YPI1, active compounds read low
[21] = locus YFR019W, strain FAB1, active compounds read low
[22] = locus YFR028C, strain CDC14, active compounds read low
[23] = locus YGR040W, strain KSS1, active compounds read low
[24] = locus YGR052W, strain FMP48, active compounds read low
[25] = locus YGR092W, strain DBF2, active compounds read low
[26] = locus YHR030C, strain SLT2, active compounds read low
[27] = locus YHR079C, strain IRE1, active compounds read low
[28] = locus YHR082C, strain KSP1, active compounds read low
[29] = locus YHR205W, strain SCH9, active compounds read low
[30] = locus YIL147C, strain SLN1, active compounds read low
[31] = locus YJL095W, strain BCK1, active compounds read low
[32] = locus YJL128C, strain PBS2, active compounds read low
[33] = locus YJL157C, strain FAR1, active compounds read low
[34] = locus YJR016C, strain ILV3, active compounds read low
[35] = locus YJR066W, strain TOR1 (second series), active compounds read low
[36] = locus YJR066W, strain TOR1, active compounds read low
[37] = locus YKL048C, strain ELM1, active compounds read low
[38] = locus YKL067W, strain YNK1, active compounds read low
[39] = locus YKL101W, strain HSL1, active compounds read low
[40] = locus YKL193C, strain SDS22, active compounds read low
[41] = locus YKL203C, strain TOR2, active compounds read low
[42] = locus YLR113W, strain HOG1, active compounds read low
[43] = locus YLR133W, strain CKI1, active compounds read low
[44] = locus YLR403W, strain SFP1, active compounds read low
[45] = locus YML070W, strain DAK1, active compounds read low
[46] = locus YMR001C, strain CDC5, active compounds read low
[47] = locus YMR205C, strain PFK2 (second series), active compounds read low
[48] = locus YMR277W, strain FCP1, active compounds read low
[49] = locus YNL006W, strain LST8, active compounds read low
[50] = locus YNL020C, strain ARK1, active compounds read low
[51] = locus YNL161W, strain CBK1, active compounds read low
[52] = locus YNL183C, strain NPR1, active compounds read low
[53] = locus YNL207W, strain RIO2, active compounds read low
[54] = locus YNL222W, strain SSU72, active compounds read low
[55] = locus YNL307C, strain MCK1 (second series), active compounds read low
[56] = locus YOL078W, strain AVO1, active compounds read low
[57] = locus YOL136C, strain PFK27, active compounds read low
[58] = locus YOR061W, strain CKA2, active compounds read low
[59] = locus YOR119C, strain RIO1, active compounds read low
[60] = locus YOR231W, strain MKK1, active compounds read low
[61] = locus YOR329C, strain SCD5, active compounds read low
[62] = locus YPL031C, strain PHO85, active compounds read low
[63] = locus YPL153C, strain RAD53, active compounds read low
[64] = locus YPL204W, strain HRR25, active compounds read low
[65] = locus YPL209C, strain IPL1, active compounds read low
[66] = locus YPL256C, strain CLN2, active compounds read low
[67] = locus YPR025C, strain CCL1, active compounds read low
[68] = locus YPR106W, strain ISR1, active compounds read low
[69] = locus YPR111W, strain DBF20, active compounds read low
[70] = strain NNK1, active compounds read low
[71] = strain TSCII, active compounds read low
[72] = locus YAL013W, strain DEP1, active compounds read low
[73] = locus YBR229C, strain ROT2, active compounds read low
[74] = locus YCL061C, strain MRC1, active compounds read low
[75] = locus YDR150W, strain NUM1, active compounds read low
[76] = locus YEL061C, strain CIN8, active compounds read low
[77] = locus YGR078C, strain PAC10, active compounds read low
[78] = locus YHR087W, strain rtc3, active compounds read low
[79] = locus YJR075W, strain HOC1, active compounds read low
[80] = locus YKL190W, strain CNB1, active compounds read low
[81] = locus YLR039C, strain RIC1, active compounds read low
[82] = locus YLR058C, strain SHM2 (second series), active compounds read low
[83] = locus YLR085C, strain ARP6, active compounds read low
[84] = locus YLR262C, strain YPT6, active compounds read low
[85] = locus YML094W, strain GIM5, active compounds read low
[86] = locus YMR219W, strain ESC1, active compounds read low
[87] = locus YMR263W, strain SAP30, active compounds read low
[88] = locus YNL153C, strain GIM3, active compounds read low
[89] = locus YNL298W, strain CLA4 (second series), active compounds read low
[90] = locus YNL322C, strain KRE1, active compounds read low
[91] = locus YNR030W, strain Alg12, active compounds read low
[92] = locus YPL055C, strain LGE1, active compounds read low
[93] = locus YPL241C, strain CIN2, active compounds read low
[94] = locus YPR135W, strain CTF4, active compounds read low

Measured: normalized growth

Clc1ccc(-c2noc(CSC3=NCCN3)n2)cc1
active: [42] 0.839
inactive: [1] 0.987 | [2] 0.987 | [3] 0.98 | [4] 0.981 | [5] 0.984 | [6] 0.986 | [7] 0.979 | [8] 0.989 | [9] 0.979 | [10] 0.98 | [11] 0.923 | [12] 0.981 | [13] 0.96 | [14] 0.975 | [15] 0.938 | [16] 0.904 | [17] 0.935 | [18] 0.978 | [19] 0.987 | [20] 0.974 | [21] 0.948 | [22] 0.971 | [23] 0.926 | [24] 0.964 | [25] 0.955 | [26] 0.93 | [27] 0.968 | [28] 1.02 | [29] 0.962 | [30] 0.969 | [31] 0.949 | [32] 0.912 | [33] 0.925 | [34] 0.974 | [35] 0.912 | [36] 1.08 | [37] 0.96 | [38] 0.933 | [39] 0.939 | [40] 0.976 | [41] 1.01 | [43] 0.959 | [44] 0.982 | [45] 0.912 | [46] 0.987 | [47] 0.938 | [48] 0.975 | [49] 0.985 | [50] 0.962 | [51] 0.965 | [52] 1.05 | [53] 0.988 | [54] 0.981 | [55] 0.946 | [56] 0.974 | [57] 0.941 | [58] 0.938 | [59] 1 | [60] 0.965 | [61] 0.981 | [62] 0.924 | [63] 0.92 | [64] 0.903 | [65] 0.986 | [66] 0.945 | [67] 0.986 | [68] 0.975 | [69] 0.97 | [70] 0.977 | [71] 0.986

COc1cc(Cl)c(NS(=O)(=O)c2cc(Br)c(Br)s2)c(OC)c1
inactive: [1] 0.96 | [2] 0.977 | [3] 0.967 | [4] 0.977 | [5] 0.958 | [6] 0.978 | [7] 0.96 | [8] 0.977 | [9] 0.957 | [10] 0.954 | [11] 0.916 | [12] 0.988 | [13] 0.953 | [14] 0.962 | [15] 0.904 | [16] 0.898 | [17] 0.918 | [18] 0.948 | [19] 0.956 | [20] 0.973 | [21] 0.964 | [22] 0.949 | [23] 0.888 | [24] 0.923 | [25] 0.831 | [27] 0.905 | [28] 0.924 | [29] 0.933 | [30] 0.961 | [31] 0.885 | [32] 0.923 | [33] 0.919 | [34] 0.972 | [35] 0.858 | [36] 0.896 | [37] 0.969 | [38] 0.9 | [39] 0.917 | [40] 0.959 | [41] 0.986 | [43] 0.959 | [44] 0.922 | [45] 0.916 | [46] 0.969 | [47] 0.948 | [48] 0.946 | [49] 0.955 | [50] 0.931 | [51] 0.97 | [52] 0.904 | [53] 0.962 | [54] 0.95 | [55] 0.902 | [56] 0.96 | [57] 0.901 | [58] 0.912 | [59] 0.918 | [60] 0.908 | [61] 0.965 | [62] 0.894 | [63] 0.866 | [64] 0.868 | [65] 0.976 | [67] 0.968 | [68] 0.954 | [69] 0.938 | [70] 0.975 | [71] 0.963
active: [26] 0.664 | [42] 0.815 | [66] 0.856

COc1ccc(OC)c(S(=O)(=O)NCc2c(F)cccc2Cl)c1
inactive: [72] 0.994 | [73] 1.01 | [74] 1.01 | [8] 1.02 | [75] 0.985 | [76] 1.04 | [77] 1.02 | [26] 1.02 | [78] 1 | [79] 1.01 | [80] 1.01 | [81] 0.928 | [82] 1.02 | [83] 1.02 | [84] 0.893 | [85] 0.992 | [86] 1.01 | [87] 1.01 | locus YMR307W, strain GAS1, active compounds read low 1.09 | [88] 0.993 | [89] 1.02 | [90] 1.01 | [91] 1.02 | locus YOL006C, strain TOP1, active compounds read low 0.98 | [92] 1.02 | [93] 1.01 | [94] 1.01

O=S(=O)(c1cc(Br)c(Br)s1)N1CCCCC1
inactive: [72] 1.01 | [73] 0.993 | [74] 0.967 | [8] 0.963 | locus YDL134C, strain PPH21, active compounds read low 1.02 | [75] 1.01 | [76] 1.01 | [77] 1.01 | locus YGR229C, strain SMI1, active compounds read low 0.984 | [26] 1.14 | [78] 1.03 | locus YJR043C, strain POL32, active compounds read low 0.964 | [79] 1.01 | [80] 1.02 | [81] 0.942 | [82] 1.01 | [83] 1.02 | [84] 0.991 | [85] 1 | [86] 1 | [87] 1 | [88] 0.955 | [89] 1.02 | [90] 1.02 | [91] 1.03 | [92] 0.946 | [93] 1 | [94] 1.04
